Out of some 5,400 compounds screened, about 190 (3.5%) showed an effect of 50% or more. This excerpt belongs to a sample that is enriched for strong results.

The subject of the test is Vero-E6. As to the kind of experiment: primary screen, phospholipidosis by LipidTOX staining; higher = more effect of the substance. The conditions noted are these: 10 µM. The gist of the method:
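Drug-induced phospholipidosis detected with HCS LipidTOX Red reagent in Vero-E6 cells. Compounds tested at 10 μM, with amiodarone (10 μM) as positive control and DMSO (0.1 v/v %) as vehicle.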
Consider `CO[C@H]1C[C@H](O[C@H]2CC[C@@]3(C)[C@H](CC[C@@H]4[C@@H]3CC[C@]3(C)[C@@H](C5=CC(=O)OC5)[C@@H](OC(C)=O)C[C@]43O)C2)O[C@@H](C)[C@@H]1O`, for which the result_ITMP is listed as -2.23%.
The same measure for `O=C(O)c1ccccc1-c1ccc(C(F)(F)F)cc1`: -4.47%.
The same measure for `CNC(=O)c1ccccc1Nc1nc(Nc2ccc3c(c2OC)CCC[C@H](N2CCN(CCO)CC2)C3)ncc1Cl`: 139%; for `Cc1cccn2c(=O)c(/C=C(\C#N)c3nc4ccccc4s3)c(Oc3ccc(F)cc3)nc12`: -3.48%.
The result for `NC(N)=NCCC[C@@H](N)C(=O)N[C@@H](CCCN=C(N)N)C(=O)N1CCC[C@H]1C(=O)N1C[C@H](O)C[C@H]1C(=O)NCC(=O)N[C@@H](Cc1cccs1)C(=O)N[C@@H](CO)C(=O)N1Cc2ccccc2C[C@@H]1C(=O)N1[C@H](C(=O)N[C@@H](CCCN=C(N)N)C(=O)O)C[C@@H]2CCCC[C@@H]21` reads -1.28%; that for `COc1cc2c(cc1F)C(c1ccccc1Cl)=NC1=C(C)NNC1=N2`, -1.52%.
Regarding `NC(=O)C1=CN([C@@H]2O[C@H](COP(=O)([O-])OP(=O)([O-])OC[C@H]3O[C@@H](n4cnc5c(N)ncnc54)[C@H](O)[C@@H]3O)[C@@H](O)[C@H]2O)C=CC1`, the result_ITMP is recorded as -10.8%.
With `C[C@]12CC[C@H](O)CC1=CC[C@@H]1[C@@H]2CC[C@]2(C)C(c3cccnc3)=CC[C@@H]12`, the result_ITMP is listed as -5.26%.
`O=C([O-])CN1CCN(CC(=O)[O-])CCN(C(CO)C(O)CO)CCN(CC(=O)[O-])CC1.[Gd+3]` (centres unmarked): the result_ITMP was -1.16%.
Regarding `CSc1ccc([C@H]2CN3CCC[C@H]3c3ccccc32)cc1` (racemic), the result_ITMP turned out to be 14.1%.
The same measure for `CN1CCC(Nc2ncc3ncnc(Nc4ccc(F)c(Cl)c4)c3n2)CC1`: 76.5%; for `CC1CCC(O)C/C1=C\C=C1/CCCC2(C)C1CCC2C(C)/C=C/C(C)C(C)C` (centres unmarked): 0.34%.
The result for `Cc1cc(N2CCOCC2)cc2nc(-c3c(NC[C@@H](O)c4cccc(Cl)c4)cc[nH]c3=O)[nH]c12` reads -0.86%; that for `CC1(C)CCC[C@]2(C)[C@H]3CC(=O)O[C@]3(C)CC[C@@H]12`, 1.48%; that for `CCn1c2ccccc2c2cc(Nc3ccnc(NCCCN4CCOCC4)n3)ccc21`, 57.6%.
The result for `Clc1ccc(C(OCCN2CCCCC2)c2ccccc2)cc1` (centres unmarked) reads 63.9%; that for `CC(=O)NNC(=O)N1Cc2ccccc2Oc2ccc(Cl)cc21`, -0.36%.
As for `COc1cc2ncnc(Nc3cccc(Cl)c3F)c2cc1OC(=O)N1CCN(C)C[C@H]1C`, the result_ITMP is 10.7%.
Take `Cc1cc(C)cc(NC(=O)Cc2ccc(OC(C)(C)C(=O)[O-])cc2)c1`: the result_ITMP is on record as 9.78%.
The result for `C[C@]12CC[C@H]3[C@@H](CCC4=CC(=O)CC[C@@H]43)[C@@H]1CC[C@@H]2O` reads -1.6%; that for `C[C@]12CCC(=O)C=C1CCC1C2[C@@H](O)C[C@@]2(C)C1CC[C@]2(O)C(=O)COC(=O)CCC(=O)O` (some centres unmarked), -1.39%.
The result for `CCC(C)[C@H]1O[C@]2(C=C[C@@H]1C)C[C@@H]1C[C@@H](C/C=C(\C)[C@@H](OC3C[C@H](OC)C(O[C@H]4C[C@H](OC)[C@@H](O)[C@H](C)O4)[C@H](C)O3)[C@@H](C)/C=C/C=C3\CO[C@@H]4[C@H](O)C(C)=C[C@@H](C(=O)O1)[C@]34O)O2` (some centres unmarked) reads -3.77%; that for `CSc1ccccc1Nc1nc(N2CCNCC2)nc2c(NCC3CC3)ncnc12`, 79.3%; that for `CC(C)(C)/[N+]([O-])=C/c1ccc(S(=O)(=O)[O-])cc1S(=O)(=O)[O-]`, -0.44%.
The result for `NC(Cc1c[nH]c2ccc(O)cc12)C(=O)O` (centres unmarked) reads -1.81%.
On to `COCCCOc1ccnc(CS(=O)c2nc3ccccc3[n-]2)c1C` (centres unmarked), for which the result_ITMP was -0.77%.
The same measure for `CC(N)Cc1c[nH]c2ccc(O)cc12` (centres unmarked): -1.42%; for `Nc1ncnc2c1c(-c1cccc(OCc3ccccc3)c1)cn2[C@H]1C[C@@H](CN2CCC2)C1`: 69.4%.
Turning to `Nc1ncnc2c1c(-c1ccc(Oc3ccccc3)cc1)nn2C1CCCC1`, the result_ITMP amounted to -1.17%.
The same measure for `O=C(NC1CCN(CCCCC2(C(=O)NCC(F)(F)F)c3ccccc3-c3ccccc32)CC1)c1ccccc1-c1ccc(C(F)(F)F)cc1`: 62.5%.
The result for `C[C@@H]([C@H](C)O)[C@H](N)C(=O)O` reads 0.75%; that for `Nc1nc2[nH]nnc2c(=O)[nH]1`, 1.34%; that for `COc1ccccc1N1CCN(CCCCN2C(=O)c3ccccc3C2=O)CC1`, -0.85%.
The result for `Cc1ccc2c(c1)c1c3n2CCNC3CCC1` (centres unmarked) reads 51.5%; that for `O=S(=O)([O-])CCCS(=O)(=O)[O-]`, -2.16%.
With `CO[C@@]1(NC(=O)Cc2cccs2)C(=O)N2C(C(=O)[O-])=C(COC(N)=O)CS[C@@H]21`, the result_ITMP came out at -2.27%.
The same measure for `CCCC(=O)c1cc(F)ccc1OCC(O)CNC(C)(C)C` (centres unmarked): 20.3%; for `N=C(N)NCCC[C@@H](NC(=O)[C@@H]1CCCN1C(=O)[C@@H]1CSSC[C@H](N)C(=O)N[C@@H](Cc2ccc(O)cc2)C(=O)N[C@@H](Cc2ccccc2)C(=O)N[C@@H](CCC(N)=O)C(=O)N[C@@H](CC(N)=O)C(=O)N1)C(=O)NCC(N)=O`: -1.55%.
The result for `CCSc1ccc2c(c1)N(CCCN1CCN(C)CC1)c1ccccc1S2` reads 59.1%; that for `OCCN1CCN(CC/C=C2/c3ccccc3Sc3ccc(C(F)(F)F)cc32)CC1`, 83.6%; that for `O=C1OC2(c3cc(I)c([O-])c(I)c3Oc3c2cc(I)c([O-])c3I)c2c(Cl)c(Cl)c(Cl)c(Cl)c21`, -9.57%.
The same measure for `CN1[C@@H](CC(=O)c2ccccc2)CCC[C@H]1C[C@H](O)c1ccccc1`: 13.8%.
`C1CCC(N/C(=N/C23CC4CC(CC(C4)C2)C3)N2CCOCC2)CC1`: the result_ITMP is listed as -0.26%.
Regarding `CC(=O)Nc1ccc(NC(=S)NC(=O)c2ccc(C(C)(C)C)cc2)cc1`, the result_ITMP is on record as 2.55%.
The result for `O=C(O)c1cnn(-c2nc3cc(Cl)c(OC(F)(F)F)cc3[nH]2)c1` reads -2.3%; that for `C[C@@H]1CN(CCCn2c3ccccc3c3ccccc32)C[C@H](C)N1`, 99.9%; that for `N[C@@]1(C(=O)O)CC[C@H](C(=O)O)C1.N[C@]1(C(=O)O)CC[C@@H](C(=O)O)C1`, -0.35%.
The same measure for `CCn1c(=O)[nH]c2ccccc21`: -2.45%.
The result for `Cn1cc(-c2ccc3ncc(Cc4ccc5ncccc5c4)n3n2)cn1` reads 3.96%; that for `CCN1CCN(Cc2ccc(Nc3ncc(F)c(-c4cc(F)c5nc(C)n(C(C)C)c5c4)n3)nc2)CC1`, 76.7%; that for `NC[C@H]1O[C@H](O[C@H]2[C@H](O[C@@H]3O[C@H](CO)[C@@H](O)[C@H]3O)[C@@H](O)[C@H](N)C[C@@H]2N)[C@H](N)[C@@H](O)[C@@H]1O`, -1.8%.
With `O=C(NOCC1CC1)c1ccc(F)c(F)c1Nc1ccc(I)cc1Cl`, the result_ITMP is recorded as 1.02%.
The same measure for `CCCC(=O)Nc1ncnc2c1ncn2C1O[C@@H]2COP(=O)([O-])O[C@H]2[C@H]1OC(=O)CCC` (some centres unmarked): -5.79%; for `COc1cc2c(NC3CCN(C4CCCCC4)CC3)nc(N3CCCN(C(C)C)CC3)nc2cc1OCCCN1CCCCC1`: -1.55%; for `O=C(NCCN1CCOCC1)c1ccc(Cl)cc1`: -6.19%.
The same measure for `Cc1c(C(=O)Nc2ccc(N3C[C@@H](C)O[C@@H](C)C3)nc2)cccc1-c1ccc(OC(F)(F)F)cc1`: -6.29%; for `CN(C)CC[C@@H](c1ccc(Cl)cc1)c1ccccn1` [R4A_0004036_001 / SPE_K39462424]: 22.6%.
Consider `CC(N)Cc1cccc(O)c1` (centres unmarked), for which the result_ITMP is -6.46%.
The same measure for `C[C@H](CSC(=O)c1ccccc1)C(=O)N1C[C@@H](Sc2ccccc2)C[C@H]1C(=O)[O-]`: -1.35%; for `CN1C2C=C(c3sccc3Br)CC1CC2` (centres unmarked): 6.82%.
The same measure for `CN(C)CCCN1c2ccccc2Sc2ccc(Cl)cc21`: 104%.
The result for `O[C@@H]1CO[C@H]2[C@@H]1OC[C@@H]2O` reads -0.79%; that for `C=CCn1c(=O)c2cnc(Nc3ccc(N4CCN(C)CC4)cc3)nc2n1-c1cccc(C(C)(C)O)n1`, 32.4%.
For `CC1(C)[C@@H]2CC[C@@]1(C)C(=O)C2` [R4A_0000828_001 / SPE_K15714472], the result_ITMP is -1%.
Turning to `COc1ccc(Cc2nc(=O)c3c(C)nc([C@@H](CCCc4ccccc4)[C@@H](C)O)n3[nH]2)cc1OC`, the result_ITMP is on record as 0.34%.
The same measure for `OCCN1CCN(CCCN2c3ccccc3C=Cc3ccccc32)CC1`: 50.3%; for `Nc1c(CC(=O)[O-])cccc1C(=O)c1ccccc1`: -2.23%.
The same measure for `CN1CCN(Cc2ccc(Nc3ncc(Cl)c(Nc4ccccc4S(=O)(=O)N(C)C)n3)cc2)CC1`: 1.65%.
The result for `CN1CCN(c2nc3ccccc3nc2Cl)CC1` reads 5.5%.
Take `COc1cc2ncn(-c3cc(OCc4ccccc4C(F)(F)F)c(C(N)=O)s3)c2cc1OC`: the result_ITMP is given as -2.1%.
In the case of `NC[C@@H]1O[C@H](O[C@H]2[C@@H](O)[C@H](O[C@@H]3[C@@H](O)[C@H](N)C[C@H](N)[C@H]3O[C@H]3O[C@H](CO)[C@@H](O)[C@H](O)[C@H]3N)O[C@@H]2CO)[C@H](N)[C@@H](O)[C@@H]1O`, the result_ITMP was determined as -1.27%.
The same measure for `CN(CC[C@@H](Oc1ccc(-c2ccccc2)cc1)c1ccc(F)cc1)CC(=O)O`: 0.25%.
The same measure for `CN1CCN(c2ccc(C(=O)Nc3n[nH]c4ccc(Cc5cc(F)cc(F)c5)cc34)c(NC3CCOCC3)c2)CC1`: 96.5%.
The same measure for `Cc1ccc(C(=O)Nc2cccc(C(F)(F)F)c2)cc1Nc1nc(-c2cccnc2)nc2c1cnn2C`: -4.6%.

The record behind these values is PMC13083723 (Patterns, 2026).
